# Results from PMC7862700, “An all-to-all approach to the identification of sequence-specific readers for epigenetic DNA modifications on cytosine”.
# Experiments:
# Test in all cases: DAPPL (digital affinity profiling via proximity ligation, sequencing); 10 mM Tris-HCl pH 7.5, 50 mM NaCl, 1 mM DTT, 4% glycerol, room temperature, 30 min; GST-TFs on glutathione beads, 16-mer random dsDNA library, 0.1% formaldehyde crosslink after washing; high values mean tight binding
# Conditions in all cases: protein: recombinant; tags: N-terminal GST; dsDNA, one strand shown
# FLI1 = target: T1, FLI1 (Homo sapiens, UniProt Q01543 1-452)
# T1 sequence: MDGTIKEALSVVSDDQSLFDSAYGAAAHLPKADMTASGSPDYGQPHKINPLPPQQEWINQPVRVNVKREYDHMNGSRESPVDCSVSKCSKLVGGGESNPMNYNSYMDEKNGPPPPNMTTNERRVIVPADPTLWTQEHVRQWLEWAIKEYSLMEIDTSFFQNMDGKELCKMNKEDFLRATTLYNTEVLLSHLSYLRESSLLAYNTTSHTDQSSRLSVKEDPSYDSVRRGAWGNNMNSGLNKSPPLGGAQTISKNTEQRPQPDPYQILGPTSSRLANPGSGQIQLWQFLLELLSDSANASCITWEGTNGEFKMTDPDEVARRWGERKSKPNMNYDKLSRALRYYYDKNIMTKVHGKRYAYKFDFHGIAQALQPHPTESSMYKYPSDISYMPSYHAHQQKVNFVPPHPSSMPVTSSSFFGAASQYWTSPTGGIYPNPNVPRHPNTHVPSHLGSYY
# In short: (§1)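 Binding signal is each hexamer's read frequency for a factor divided by its frequency in the tag-only sample. The factors were GST-fused human transcription factors from yeast, captured on glutathione beads, DNA-barcoded and pooled with that sample. Pools were incubated with 200 nmole of a random double-stranded 16-mer DNA library in Tris/NaCl/DTT/glycerol buffer at room temperature for 30 min, then washed, crosslinked with 0.1% formaldehyde, proximity-ligated with BsaI/T4 ligase (1 h, 37 °C), PCR-amplified and sequenced on an Illumina NextSeq500.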
# ELK1 = target: T2, ELK1 (Homo sapiens, UniProt P19419 1-428)
# T2 sequence: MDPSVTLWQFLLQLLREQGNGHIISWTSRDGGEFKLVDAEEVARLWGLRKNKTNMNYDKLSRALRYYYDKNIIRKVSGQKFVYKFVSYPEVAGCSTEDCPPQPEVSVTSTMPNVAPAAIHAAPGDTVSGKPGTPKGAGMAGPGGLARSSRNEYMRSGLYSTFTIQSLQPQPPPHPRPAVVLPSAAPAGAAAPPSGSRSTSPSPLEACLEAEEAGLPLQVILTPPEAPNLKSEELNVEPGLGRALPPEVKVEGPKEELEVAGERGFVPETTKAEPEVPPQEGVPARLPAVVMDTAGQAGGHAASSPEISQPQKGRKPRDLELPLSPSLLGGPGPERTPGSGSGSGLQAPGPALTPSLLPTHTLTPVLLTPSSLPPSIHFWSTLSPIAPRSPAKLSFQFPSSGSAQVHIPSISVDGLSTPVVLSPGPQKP
# In short: as §1
# GABPA = target: T3, GABPA (Homo sapiens, UniProt Q06546 1-454)
# T3 sequence: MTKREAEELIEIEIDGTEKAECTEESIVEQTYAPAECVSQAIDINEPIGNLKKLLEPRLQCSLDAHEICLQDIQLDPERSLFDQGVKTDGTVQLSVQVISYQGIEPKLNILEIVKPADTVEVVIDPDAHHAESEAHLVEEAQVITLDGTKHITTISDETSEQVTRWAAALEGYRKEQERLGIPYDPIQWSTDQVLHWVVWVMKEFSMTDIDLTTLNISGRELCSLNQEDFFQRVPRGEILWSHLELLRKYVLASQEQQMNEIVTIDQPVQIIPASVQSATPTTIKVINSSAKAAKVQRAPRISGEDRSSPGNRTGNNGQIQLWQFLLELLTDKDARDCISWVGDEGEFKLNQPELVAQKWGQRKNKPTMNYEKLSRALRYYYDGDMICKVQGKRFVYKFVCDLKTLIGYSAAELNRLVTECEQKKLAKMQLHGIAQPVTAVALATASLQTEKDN
# In short: as §1
# ERG = target: T4, ERG (Homo sapiens, UniProt P11308 1-479)
# T4 sequence: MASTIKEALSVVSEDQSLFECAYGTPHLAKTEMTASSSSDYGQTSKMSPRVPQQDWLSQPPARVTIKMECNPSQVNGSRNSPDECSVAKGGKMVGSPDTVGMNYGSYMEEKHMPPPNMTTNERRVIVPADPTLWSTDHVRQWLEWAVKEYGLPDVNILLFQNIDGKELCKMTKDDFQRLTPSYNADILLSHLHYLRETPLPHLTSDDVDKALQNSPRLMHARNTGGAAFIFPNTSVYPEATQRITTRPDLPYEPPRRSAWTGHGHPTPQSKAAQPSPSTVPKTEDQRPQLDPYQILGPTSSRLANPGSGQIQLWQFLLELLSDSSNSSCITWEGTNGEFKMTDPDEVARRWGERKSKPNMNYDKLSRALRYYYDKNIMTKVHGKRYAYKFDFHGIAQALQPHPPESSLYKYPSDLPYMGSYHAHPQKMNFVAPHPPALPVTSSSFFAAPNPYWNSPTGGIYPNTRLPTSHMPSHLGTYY
# In short: as §1
# ELF1 = ELF1 (Homo sapiens, UniProt P32519 1-619)
# Chain of ELF1 (P32519 whole entry): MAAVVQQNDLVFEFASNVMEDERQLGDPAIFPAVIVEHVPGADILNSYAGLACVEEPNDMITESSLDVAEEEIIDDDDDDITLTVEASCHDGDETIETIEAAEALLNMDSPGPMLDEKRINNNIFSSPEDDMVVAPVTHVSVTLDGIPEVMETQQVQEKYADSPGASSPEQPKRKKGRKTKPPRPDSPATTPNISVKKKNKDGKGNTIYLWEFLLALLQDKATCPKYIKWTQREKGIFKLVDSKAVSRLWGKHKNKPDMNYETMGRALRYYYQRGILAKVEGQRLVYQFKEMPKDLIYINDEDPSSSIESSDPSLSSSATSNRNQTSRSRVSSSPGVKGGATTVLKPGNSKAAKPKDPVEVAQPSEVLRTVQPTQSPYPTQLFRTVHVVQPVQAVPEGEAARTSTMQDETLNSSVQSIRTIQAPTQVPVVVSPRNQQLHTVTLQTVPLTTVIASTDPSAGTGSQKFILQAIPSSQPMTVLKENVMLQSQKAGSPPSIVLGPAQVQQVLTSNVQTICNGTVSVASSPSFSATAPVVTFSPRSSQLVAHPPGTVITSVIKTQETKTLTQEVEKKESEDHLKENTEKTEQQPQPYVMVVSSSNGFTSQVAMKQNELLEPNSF
# In short: as §1
# EHF = target: T5, EHF (Homo sapiens, UniProt Q9NZC4 1-300)
# T5 sequence: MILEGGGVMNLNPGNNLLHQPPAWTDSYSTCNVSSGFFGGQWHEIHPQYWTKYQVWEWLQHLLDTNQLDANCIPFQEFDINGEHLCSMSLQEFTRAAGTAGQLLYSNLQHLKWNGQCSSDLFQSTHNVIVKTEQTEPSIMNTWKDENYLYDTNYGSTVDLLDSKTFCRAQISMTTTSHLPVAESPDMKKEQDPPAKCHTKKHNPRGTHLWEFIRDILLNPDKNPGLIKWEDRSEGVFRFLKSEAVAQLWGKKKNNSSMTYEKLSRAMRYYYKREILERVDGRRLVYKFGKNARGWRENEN
# In short: as §1
# SPI1 = SPI1 (Homo sapiens, UniProt P17947 1-270)
# In short: as §1
# SPIB = SPIB (Homo sapiens, UniProt Q01892 1-262)
# Chain of SPIB (Q01892 whole entry): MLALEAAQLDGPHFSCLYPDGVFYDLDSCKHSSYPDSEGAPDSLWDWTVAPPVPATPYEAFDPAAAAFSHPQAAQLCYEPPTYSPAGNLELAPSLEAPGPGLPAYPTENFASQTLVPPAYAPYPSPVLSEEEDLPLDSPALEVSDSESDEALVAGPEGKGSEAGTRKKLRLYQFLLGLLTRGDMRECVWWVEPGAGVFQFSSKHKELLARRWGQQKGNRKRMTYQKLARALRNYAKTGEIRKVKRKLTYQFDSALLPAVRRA
# In short: as §1
# ELK3 = target: T6, ELK3 (Homo sapiens, UniProt P41970 1-407)
# T6 sequence: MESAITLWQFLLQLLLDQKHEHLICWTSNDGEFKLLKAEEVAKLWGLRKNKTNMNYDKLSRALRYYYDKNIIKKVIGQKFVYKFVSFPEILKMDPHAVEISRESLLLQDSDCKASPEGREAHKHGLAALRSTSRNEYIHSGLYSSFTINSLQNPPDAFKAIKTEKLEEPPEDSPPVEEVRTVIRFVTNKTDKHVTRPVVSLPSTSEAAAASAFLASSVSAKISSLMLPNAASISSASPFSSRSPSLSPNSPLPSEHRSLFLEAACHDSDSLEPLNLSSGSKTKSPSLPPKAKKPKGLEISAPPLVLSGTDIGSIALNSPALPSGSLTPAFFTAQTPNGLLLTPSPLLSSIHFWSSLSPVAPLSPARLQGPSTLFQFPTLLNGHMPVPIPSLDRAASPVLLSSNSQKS
# In short: as §1
Sequence,binding signal (FLI1),binding signal (ELK1),binding signal (GABPA),binding signal (ERG),binding signal (ELF1),binding signal (EHF),binding signal (SPI1),binding signal (SPIB),binding signal (ELK3)
AACCTA,"1.03 fold enrichment (6-mer frequency, TF over GST control)","1.08 fold enrichment (6-mer frequency, TF over GST control)","1.1 fold enrichment (6-mer frequency, TF over GST control)","1.01 fold enrichment (6-mer frequency, TF over GST control)","1.1 fold enrichment (6-mer frequency, TF over GST control)","1.11 fold enrichment (6-mer frequency, TF over GST control)","1.08 fold enrichment (6-mer frequency, TF over GST control)","1.1 fold enrichment (6-mer frequency, TF over GST control)","1.1 fold enrichment (6-mer frequency, TF over GST control)"
CATCCC,"1.39 fold enrichment (6-mer frequency, TF over GST control)","1.22 fold enrichment (6-mer frequency, TF over GST control)","1.24 fold enrichment (6-mer frequency, TF over GST control)","1.29 fold enrichment (6-mer frequency, TF over GST control)","1.29 fold enrichment (6-mer frequency, TF over GST control)","1.29 fold enrichment (6-mer frequency, TF over GST control)","1.25 fold enrichment (6-mer frequency, TF over GST control)","1.26 fold enrichment (6-mer frequency, TF over GST control)","1.24 fold enrichment (6-mer frequency, TF over GST control)"
TTCCAA,"1.39 fold enrichment (6-mer frequency, TF over GST control)","1.19 fold enrichment (6-mer frequency, TF over GST control)","1.34 fold enrichment (6-mer frequency, TF over GST control)","1.26 fold enrichment (6-mer frequency, TF over GST control)","1.31 fold enrichment (6-mer frequency, TF over GST control)","1.26 fold enrichment (6-mer frequency, TF over GST control)","1.11 fold enrichment (6-mer frequency, TF over GST control)","1.29 fold enrichment (6-mer frequency, TF over GST control)","1.26 fold enrichment (6-mer frequency, TF over GST control)"
CTGTCT,"1.35 fold enrichment (6-mer frequency, TF over GST control)","1.3 fold enrichment (6-mer frequency, TF over GST control)","1.31 fold enrichment (6-mer frequency, TF over GST control)","1.46 fold enrichment (6-mer frequency, TF over GST control)","1.35 fold enrichment (6-mer frequency, TF over GST control)","1.35 fold enrichment (6-mer frequency, TF over GST control)","1.33 fold enrichment (6-mer frequency, TF over GST control)","1.3 fold enrichment (6-mer frequency, TF over GST control)","1.62 fold enrichment (6-mer frequency, TF over GST control)"
TTTGCC,"1.42 fold enrichment (6-mer frequency, TF over GST control)","1.26 fold enrichment (6-mer frequency, TF over GST control)","1.2 fold enrichment (6-mer frequency, TF over GST control)","1.26 fold enrichment (6-mer frequency, TF over GST control)","1.23 fold enrichment (6-mer frequency, TF over GST control)","1.22 fold enrichment (6-mer frequency, TF over GST control)","1.23 fold enrichment (6-mer frequency, TF over GST control)","1.31 fold enrichment (6-mer frequency, TF over GST control)","1.21 fold enrichment (6-mer frequency, TF over GST control)"
TAACTG,"1.12 fold enrichment (6-mer frequency, TF over GST control)","1.19 fold enrichment (6-mer frequency, TF over GST control)","1.24 fold enrichment (6-mer frequency, TF over GST control)","1.25 fold enrichment (6-mer frequency, TF over GST control)","1.27 fold enrichment (6-mer frequency, TF over GST control)","1.15 fold enrichment (6-mer frequency, TF over GST control)","1.21 fold enrichment (6-mer frequency, TF over GST control)","1.33 fold enrichment (6-mer frequency, TF over GST control)","1.26 fold enrichment (6-mer frequency, TF over GST control)"
TGGCTT,"1.27 fold enrichment (6-mer frequency, TF over GST control)","1.21 fold enrichment (6-mer frequency, TF over GST control)","1.33 fold enrichment (6-mer frequency, TF over GST control)","1.31 fold enrichment (6-mer frequency, TF over GST control)","1.28 fold enrichment (6-mer frequency, TF over GST control)","1.26 fold enrichment (6-mer frequency, TF over GST control)","1.24 fold enrichment (6-mer frequency, TF over GST control)","1.26 fold enrichment (6-mer frequency, TF over GST control)","1.23 fold enrichment (6-mer frequency, TF over GST control)"
